{
  "source": "paper PMC7819943",
  "about": "“Rice protein-binding microarrays: a tool to detect cis-acting elements near promoter regions in rice”",
  "note": "The full ranking holds about 68,000 sequences; the median of “fluorescence intensity (a.u.)” is about 9,100, and the highest 2% start at about 16,000. The sample as a whole holds a higher share of the highest values than the screen did.",
  "data": [
    {"target": "OsWRKY34 (Oryza sativa, UniProt Q0JBA9 1-250)", "sequence (Q0JBA9 entry or part of it)": "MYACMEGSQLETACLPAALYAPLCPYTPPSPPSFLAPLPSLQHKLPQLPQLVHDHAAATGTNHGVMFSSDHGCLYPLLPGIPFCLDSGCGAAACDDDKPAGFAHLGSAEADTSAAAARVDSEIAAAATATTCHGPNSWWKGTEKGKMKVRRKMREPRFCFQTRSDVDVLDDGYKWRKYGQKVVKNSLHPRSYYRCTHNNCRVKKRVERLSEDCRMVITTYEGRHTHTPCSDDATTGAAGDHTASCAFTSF", "experiment": "protein-binding microarray (RPBM); PBS, 2% BSA, 51.3 ng/ul salmon testes DNA, 50 uM zinc acetate, 200 nM TF, 25 C, 1 h; high values mean tight binding", "conditions": "protein: recombinant; tags: N-terminal polyhistidine and DsRed monomer fusion (pET32a); label: CyDye5-dUTP incorporated in the synthesized complementary strand; 3' TTTTT single-stranded linker to array surface; dsDNA, one strand shown", "how_it_was_run": "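Transcription factors were made in E. coli BL21-CodonPlus as N-terminal fusions to a polyhistidine tag and DsRed, then purified on Ni–NTA. After primer extension with Cy5-dUTP and blocking with 2% BSA, a custom Agilent array was exposed for 1 h at 25 °C to 200 nM protein in PBS, 2% BSA, salmon testes DNA and 50 µM zinc acetate. Washed arrays were scanned on an Axon 4000B, and the binding signal is per-feature fluorescence intensity in arbitrary units.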", "values": [
      {"sequence": "TACATACTCCTACTCCGTAGTTTGCTGCTTTGTTGGATTCCGGAGTCACCTAGTGCAG", "binding signal": "12900 fluorescence intensity (a.u.)"},
      {"sequence": "GCTATCGCCGGTTTCGTCATCAATAATCTTCTCTGCCTCTCGGAGTCACCTAGTGCAG", "binding signal": "8820 fluorescence intensity (a.u.)"},
      {"sequence": "AATCTTTTATACATATAATCCCTCCGTTTCTAAATATTTACGGAGTCACCTAGTGCAG", "binding signal": "8110 fluorescence intensity (a.u.)"},
      {"sequence": "ATCAAATGGTCATTCCAACGGTTGTCCTGTGCTTTTGTAACGGAGTCACCTAGTGCAG", "binding signal": "8020 fluorescence intensity (a.u.)"},
      {"sequence": "ATTTTCCTTGTTTTGATGTTTTCTGGTTGGGGAAGGGTTACGGAGTCACCTAGTGCAG", "binding signal": "24600 fluorescence intensity (a.u.)"},
      {"sequence": "GAGATAGATGGGCCTGAAATGCGCCGATGGTCAGGCCTGCCGGAGTCACCTAGTGCAG", "binding signal": "8190 fluorescence intensity (a.u.)"},
      {"sequence": "CGCTGCTTCTGATCATCTCCCGTTCTTGCATTCTTCTTCTCGGAGTCACCTAGTGCAG", "binding signal": "19400 fluorescence intensity (a.u.)"},
      {"sequence": "CGACGAGCGAGAGGTAGGTGAGAGAGAGACGGGCGGCGAACGGAGTCACCTAGTGCAG", "binding signal": "65100 fluorescence intensity (a.u.)"},
      {"sequence": "TTTTCTATACTGTATTTTGTGTCATTTTCAATCATTGATTCGGAGTCACCTAGTGCAG", "binding signal": "14400 fluorescence intensity (a.u.)"},
      {"sequence": "TTTGTCACGCGAATACTGTATTGTAGGGTGGGGTTCACTGCGGAGTCACCTAGTGCAG", "binding signal": "12100 fluorescence intensity (a.u.)"},
      {"sequence": "AGCTGGATTACCCTTTATACATTTTACTTTAATCTCTTTGCGGAGTCACCTAGTGCAG", "binding signal": "10900 fluorescence intensity (a.u.)"},
      {"sequence": "CATTCACAACATCAAATTACATCTGCAGAGAGATCGCTCGCGGAGTCACCTAGTGCAG", "binding signal": "33900 fluorescence intensity (a.u.)"},
      {"sequence": "CTGTTGACTATCCATGCCATTTTTACCGATTAGTCTATCTCGGAGTCACCTAGTGCAG", "binding signal": "13800 fluorescence intensity (a.u.)"},
      {"sequence": "CAATTTCGAGCTTCGTATCAGCATATGCTATTCCCTATTGCGGAGTCACCTAGTGCAG", "binding signal": "10500 fluorescence intensity (a.u.)"},
      {"sequence": "ATGTGATTAAATGGAGGGTTTTCGGGGAGGGTTTTCGGGGCGGAGTCACCTAGTGCAG", "binding signal": "24100 fluorescence intensity (a.u.)"},
      {"sequence": "CTCTCTTTCTCTTCCATTTCTTGAAACTTGTATGGAGGTTCGGAGTCACCTAGTGCAG", "binding signal": "9410 fluorescence intensity (a.u.)"},
      {"sequence": "ATATGTCAAGTTTGGTGGATATAGTTGTTTGGCCTTTTACCGGAGTCACCTAGTGCAG", "binding signal": "11700 fluorescence intensity (a.u.)"},
      {"sequence": "TCCACCTCCTAGCGAAATGCATGGTTGGCCAAACAACACACGGAGTCACCTAGTGCAG", "binding signal": "8300 fluorescence intensity (a.u.)"},
      {"sequence": "TCCGTCCCTGCAGTCACCTTATTGGTCAAATTTTAAATATCGGAGTCACCTAGTGCAG", "binding signal": "13400 fluorescence intensity (a.u.)"},
      {"sequence": "ATGATCATAGCCATTTTTCCTCGCTTTAAATATTTGCTACCGGAGTCACCTAGTGCAG", "binding signal": "8490 fluorescence intensity (a.u.)"},
      {"sequence": "GGCCATAGCGTGTATTGTTGTGTTTGTGTGTAAAATTTTTCGGAGTCACCTAGTGCAG", "binding signal": "11300 fluorescence intensity (a.u.)"},
      {"sequence": "GTTTACATGTGTAGATCTAATGATGCGTTCAATCTAGTTTCGGAGTCACCTAGTGCAG", "binding signal": "8860 fluorescence intensity (a.u.)"},
      {"sequence": "TTGCTTGTCTGTTTGTTTTATTTATTTATGACGTCATTATCGGAGTCACCTAGTGCAG", "binding signal": "12600 fluorescence intensity (a.u.)"},
      {"sequence": "CCACGTAGGCGCCACGTCAGCCAAAACCGCTCTTAAAACCCGGAGTCACCTAGTGCAG", "binding signal": "8110 fluorescence intensity (a.u.)"},
      {"sequence": "ATCCCGTTGCGTCCCATTTTCCTCGCCCTCGTCGCTAGTTCGGAGTCACCTAGTGCAG", "binding signal": "11200 fluorescence intensity (a.u.)"},
      {"sequence": "ATCTTTGCCAAAATTTTTCTACTAGTATAATACTATCTCCCGGAGTCACCTAGTGCAG", "binding signal": "8420 fluorescence intensity (a.u.)"},
      {"sequence": "CTCTTATAACCACTTCTTTTTAAATCATTTGTTTATATGTCGGAGTCACCTAGTGCAG", "binding signal": "10200 fluorescence intensity (a.u.)"},
      {"sequence": "TCGTTGGTGGGTAGGTGGTGGAGATGGTGGTGGCGGCGGGCGGAGTCACCTAGTGCAG", "binding signal": "15600 fluorescence intensity (a.u.)"},
      {"sequence": "CGGGGTTCTTGTGTTTATTGTTAAGATCCGGTTTGCTGAACGGAGTCACCTAGTGCAG", "binding signal": "21900 fluorescence intensity (a.u.)"},
      {"sequence": "CCTTCCGTTTGACACTGTTGACTTTTTTAAATATGTTTGACGGAGTCACCTAGTGCAG", "binding signal": "16100 fluorescence intensity (a.u.)"},
      {"sequence": "GCGCGCCGCGCTCACGGGTGGGTCAAGGCAAGGGGAAGGGCGGAGTCACCTAGTGCAG", "binding signal": "9400 fluorescence intensity (a.u.)"},
      {"sequence": "GACTGATTTGTTTTTTTTTTCTCCCGGTTTTTTCGACGGACGGAGTCACCTAGTGCAG", "binding signal": "9270 fluorescence intensity (a.u.)"},
      {"sequence": "AATGTTTGACACCGTTGATTTTTTTAGCACATGTTTCACCCGGAGTCACCTAGTGCAG", "binding signal": "8960 fluorescence intensity (a.u.)"},
      {"sequence": "CTGCTTTTATAGTTTGGTGGGCTTTTCTTTGCTAGTGGGCCGGAGTCACCTAGTGCAG", "binding signal": "10600 fluorescence intensity (a.u.)"},
      {"sequence": "GTTCTGGTTGGGATCGATTTCTTCTTCCCCTTTGTTGCTTCGGAGTCACCTAGTGCAG", "binding signal": "9700 fluorescence intensity (a.u.)"},
      {"sequence": "CTACACACAAACTTCCAACTTTTCTGTCACATCGTTCCAACGGAGTCACCTAGTGCAG", "binding signal": "11900 fluorescence intensity (a.u.)"},
      {"sequence": "ATACTAGTCCATTCGAGTTGAAACGTTCAGTGAACAGCTACGGAGTCACCTAGTGCAG", "binding signal": "8030 fluorescence intensity (a.u.)"},
      {"sequence": "GGGTGGGGTGGGCCTGGGCTGATGCATGTTTGGCGCTTAGCGGAGTCACCTAGTGCAG", "binding signal": "21200 fluorescence intensity (a.u.)"},
      {"sequence": "TCTCTCTCTCTCTCCTCTGCATCCGCGCGCATTGCTCGATCGGAGTCACCTAGTGCAG", "binding signal": "9000 fluorescence intensity (a.u.)"},
      {"sequence": "GGAGGTGGGAGTGGGCAGTGGCTCGGCTCGTCGTCCTGGGCGGAGTCACCTAGTGCAG", "binding signal": "8780 fluorescence intensity (a.u.)"},
      {"sequence": "GATCAAACGTTGGTTAAAAAGTCAACGGCGTCATACATTACGGAGTCACCTAGTGCAG", "binding signal": "10700 fluorescence intensity (a.u.)"},
      {"sequence": "TTTGTTTGGTAAAATTTTTGGTGGGGATTGGAGTTGGAAACGGAGTCACCTAGTGCAG", "binding signal": "9440 fluorescence intensity (a.u.)"},
      {"sequence": "TCTTTTGTCACATCTTTATAATATTGCCCATGGCACATACCGGAGTCACCTAGTGCAG", "binding signal": "8490 fluorescence intensity (a.u.)"},
      {"sequence": "GCACAAGGCAGATGGAGGTTGTACAGCTATTATTATTTCACGGAGTCACCTAGTGCAG", "binding signal": "8380 fluorescence intensity (a.u.)"},
      {"sequence": "TGTGCTAAAAAAGTCAACGGTGTCAAATATTTCGAAACGGCGGAGTCACCTAGTGCAG", "binding signal": "14700 fluorescence intensity (a.u.)"},
      {"sequence": "CAACGGCGAATCAACGCCCGAACCGACTCTTTTATCTTTTCGGAGTCACCTAGTGCAG", "binding signal": "9920 fluorescence intensity (a.u.)"},
      {"sequence": "GGAGGTCAGGATTGTTGTGGTGGGGAATTGGAGGGAAATGCGGAGTCACCTAGTGCAG", "binding signal": "19600 fluorescence intensity (a.u.)"},
      {"sequence": "GTCAAACATCAACTTTTCCGTCACATCAAATGTTTGGACACGGAGTCACCTAGTGCAG", "binding signal": "8670 fluorescence intensity (a.u.)"}
    ]}
  ]
}
